# Measurements from the supplement of paper PMC9694430.
# Where “and” joins values, the source holds several entries; their conditions need not be identical. Identical values can stand only once. Counter-ions that a name gives are not always drawn.
# System: LOC_OS01G60700-cb002
# Assay: thermal shift delta Tm vs DMSO control; higher = stronger stabilization (binding)
# Settings: 12.5 µM; protein concentration 2 µM
# How it was run: (§1)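 Purified, E. coli-expressed rice kinase domain constructs were tested by differential scanning fluorimetry in 96-well plates: 19.5 μl of 2 μM kinase in 100 mM potassium phosphate pH 7.5, 150 mM NaCl, 10% glycerol, 5 × SYPRO Orange, plus compound in DMSO. Fluorescence was read from 25°C to 95°C at 0.05°C/s. Melting temperatures came from Boltzmann fits, and the shift is the triplicate mean relative to protein with DMSO alone.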
row,Structure (SMILES),thermal shift delta Tm
1,COc1cc(Nc2ncc(F)c(Nc3ccc4c(n3)NC(=O)C(C)(C)O4)n2)cc(OC)c1OC,0.57 °C
2,Cc1ccc(-n2nc(C(C)(C)C)cc2NC(=O)Nc2ccc(OCCN3CCOCC3)c3ccccc23)cc1 [Doramapimod (BIRB 796)],0.98 °C
3,CC#CC(=O)N1CC[C@@H](n2c(=O)n(-c3ccc(Oc4ccccc4)cc3)c3c(N)ncnc32)C1 [ONO-4059 (GS-4059) hydrochloride],0.99 °C
4,O=C(NC[C@H](O)CO)c1ccncc1Nc1ccc(I)cc1F,0.44 °C
5,CO[C@H]1C[C@@H]2CC[C@@H](C)[C@@](O)(O2)C(=O)C(=O)N2CCCC[C@H]2C(=O)O[C@H]([C@H](C)C[C@@H]2CC[C@@H](O)[C@H](OC)C2)CC(=O)[C@H](C)/C=C(\C)[C@@H](O)[C@@H](OC)C(=O)[C@H](C)C[C@H](C)/C=C/C=C/C=C/1C [Rapamycin (Sirolimus)],1.04 °C
6,COc1c(C)c(C(=O)c2ccc(N)c(C(=O)O)c2)n2ccccc12,1.12 °C
7,CC(C)CC(=O)Nc1n[nH]c2c1CN(C(=O)C1CCN(C)CC1)C2(C)C,0.94 °C
8,COc1cc2ncnc(Nc3ccc(O)c(Br)c3)c2cc1OC,1.72 °C
9,CCN(CC)CCCC(C)Nc1nc(C)cc(Nc2ccc3nc(C)cc(N)c3c2)n1 (centres undefined),0.91 °C
10,Cc1cc(NC(=O)c2cccc(NC(=O)/C=C/CN(C)C)c2)ccc1Nc1nccc(-c2cccnc2)n1,1.77 °C
11,COc1cc2ncnc(Nc3cccc(Cl)c3F)c2cc1OC(=O)N1CCN(C)C[C@H]1C,0.77 °C
12,Cc1ccc(C(=O)Nc2ccc(Oc3cc4cnn(C)c4cc3-c3cn[nH]c3)c(F)c2)c(=O)n1-c1ccc(F)cc1,1.29 °C
13,CC#CC(=O)N1CCC[C@H]1c1nc(-c2ccc(C(=O)Nc3ccccn3)cc2)c2c(N)nccn12 [Acalabrutinib (ACP-196)],1.14 °C
14,Nc1ncccc1-c1nc2ccc(-c3ccccc3)nc2n1-c1ccc(C2(N)CCC2)cc1 [Miransertib (ARQ 092) HCl],-0.42 °C
15,Cc1cc(C(C)Nc2ccccc2)c2nc(N3CCOCC3)cc(=O)n2c1 (centres undefined),0.52 °C
16,COc1cc2nccc(Oc3ccc(NC(=O)C4(C(=O)Nc5ccc(F)cc5)CC4)cc3)c2cc1OC [Cabozantinib malate (XL184)],1.35 °C
17,COC(=O)N[C@@H](C)CNc1nccc(-c2cn(C(C)C)nc2-c2cc(Cl)cc(NS(C)(=O)=O)c2F)n1 [Encorafenib (LGX818)],1.13 °C
18,COc1ccc(C(=O)Nc2sc3c(c2C(N)=O)CCCC3)cc1OC,1.23 °C
19,CN1C(=O)[C@@H](NC(=O)c2n[nH]c(Cc3ccccc3)n2)COc2ccccc21,0.2 °C

row,Structure (SMILES),thermal shift delta Tm
1,Nc1nccc(Oc2ccc(NC(=O)c3c[nH]cc(-c4ccc(F)cc4)c3=O)cc2F)c1Cl,1.09 °C
2,COc1cc2c(c(OC)c1OC)-c1c(cc3c(c1OC)OCO3)CC(C)C(C)C2 (centres undefined) [Schisandrin B (Sch B)],0.75 °C
3,COC(=O)c1ccc2c(c1)NC(=O)/C2=C(\Nc1ccc(N(C)C(=O)CN2CCN(C)CC2)cc1)c1ccccc1 [Nintedanib (BIBF 1120)],0.96 °C
4,O=C(Nc1ccccc1C(=O)NC1CCCCNC1=O)c1cc2ccccc2s1 (centres undefined),0.65 °C
5,Cc1cc(C)c(/C=C2\C(=O)Nc3ccccc32)[nH]1 [Semaxanib (SU5416)],1.12 °C
6,N#Cc1cccc(-c2c[nH]c3ncnc(N4CCOCC4)c23)c1,0.99 °C
7,Cc1ccc2nc(NCCN)c3ncc(C)n3c2c1,0.64 °C
8,C[C@@H]1CCN(C(=O)CC#N)C[C@@H]1N(C)c1ncnc2[nH]ccc12,0.98 °C and 1.64 °C
9,Cc1nc(NC(=O)N2CCC[C@H]2C(N)=O)sc1-c1ccnc(C(C)(C)C(F)(F)F)c1 [Alpelisib (BYL719)],1.65 °C
10,CNc1nc(Nc2cn(C(C)(C)C#N)nc2C)ncc1C(F)(F)F,1.27 °C
11,O=C(Nc1c[nH]nc1-c1nc2ccc(CN3CCOCC3)cc2[nH]1)NC1CC1,1.09 °C
12,N#Cc1ccc(-c2c(-c3ncn[nH]3)sc(N3CCOCC3)c2C#N)c(F)c1,1.22 °C
13,Oc1cccc(-c2nc(N3CCOCC3)c3oc4ncccc4c3n2)c1,1.37 °C
14,CN(C)C/C=C/C(=O)Nc1ccc(C(=O)Nc2cccc(Nc3ncc(Cl)c(-c4c[nH]c5ccccc45)n3)c2)cc1,2.21 °C
15,CCNC(=O)Nc1ccc(-c2nc(N3CCOC[C@@H]3C)c3c(n2)C(C)(C)S(=O)(=O)C3)cc1,-0.02 °C
16,CNC(=O)c1cc(Oc2ccc3nc(N[C@@H]4CCCC[C@H]4O)sc3c2)ccn1,1.46 °C
17,CN(C)CCOc1ccc(-c2nc(-c3ccncc3)c(-c3ccc4c(c3)CC/C4=N\O)[nH]2)cc1,0.49 °C
18,Cc1ccc(NC(=O)c2cccc(N(C)C)c2)cc1NC(=O)c1ccc(O)cc1,1.43 °C

# System: LOC_OS01G63280-cb003
# Assay: as above
# Settings: 12.5 µM; protein concentration 2 µM
# How it was run: as §1
row,Structure (SMILES),thermal shift delta Tm
1,COc1cc(Nc2ncc(F)c(Nc3ccc4c(n3)NC(=O)C(C)(C)O4)n2)cc(OC)c1OC,0.28 °C
2,Cc1ccc(-n2nc(C(C)(C)C)cc2NC(=O)Nc2ccc(OCCN3CCOCC3)c3ccccc23)cc1 [Doramapimod (BIRB 796)],1.11 °C
3,CC#CC(=O)N1CC[C@@H](n2c(=O)n(-c3ccc(Oc4ccccc4)cc3)c3c(N)ncnc32)C1 [ONO-4059 (GS-4059) hydrochloride],-0.08 °C
4,O=C(NC[C@H](O)CO)c1ccncc1Nc1ccc(I)cc1F,0.1 °C
5,CO[C@H]1C[C@@H]2CC[C@@H](C)[C@@](O)(O2)C(=O)C(=O)N2CCCC[C@H]2C(=O)O[C@H]([C@H](C)C[C@@H]2CC[C@@H](O)[C@H](OC)C2)CC(=O)[C@H](C)/C=C(\C)[C@@H](O)[C@@H](OC)C(=O)[C@H](C)C[C@H](C)/C=C/C=C/C=C/1C [Rapamycin (Sirolimus)],0.14 °C
6,COc1c(C)c(C(=O)c2ccc(N)c(C(=O)O)c2)n2ccccc12,-0.1 °C
7,CC(C)CC(=O)Nc1n[nH]c2c1CN(C(=O)C1CCN(C)CC1)C2(C)C,0.65 °C
8,COc1cc2ncnc(Nc3ccc(O)c(Br)c3)c2cc1OC,0.92 °C
9,CCN(CC)CCCC(C)Nc1nc(C)cc(Nc2ccc3nc(C)cc(N)c3c2)n1 (centres undefined),0.28 °C
10,Cc1cc(NC(=O)c2cccc(NC(=O)/C=C/CN(C)C)c2)ccc1Nc1nccc(-c2cccnc2)n1,0.92 °C
11,COc1cc2ncnc(Nc3cccc(Cl)c3F)c2cc1OC(=O)N1CCN(C)C[C@H]1C,0.24 °C
12,Cc1ccc(C(=O)Nc2ccc(Oc3cc4cnn(C)c4cc3-c3cn[nH]c3)c(F)c2)c(=O)n1-c1ccc(F)cc1,5.18 °C
13,CC#CC(=O)N1CCC[C@H]1c1nc(-c2ccc(C(=O)Nc3ccccn3)cc2)c2c(N)nccn12 [Acalabrutinib (ACP-196)],0.05 °C
14,Nc1ncccc1-c1nc2ccc(-c3ccccc3)nc2n1-c1ccc(C2(N)CCC2)cc1 [Miransertib (ARQ 092) HCl],-0.11 °C
15,Cc1cc(C(C)Nc2ccccc2)c2nc(N3CCOCC3)cc(=O)n2c1 (centres undefined),-0.26 °C
16,COc1cc2nccc(Oc3ccc(NC(=O)C4(C(=O)Nc5ccc(F)cc5)CC4)cc3)c2cc1OC [Cabozantinib malate (XL184)],0.47 °C
17,COC(=O)N[C@@H](C)CNc1nccc(-c2cn(C(C)C)nc2-c2cc(Cl)cc(NS(C)(=O)=O)c2F)n1 [Encorafenib (LGX818)],16.6 °C
18,COc1ccc(C(=O)Nc2sc3c(c2C(N)=O)CCCC3)cc1OC,0.62 °C
19,CN1C(=O)[C@@H](NC(=O)c2n[nH]c(Cc3ccccc3)n2)COc2ccccc21,0.29 °C

row,Structure (SMILES),thermal shift delta Tm
1,Nc1nccc(Oc2ccc(NC(=O)c3c[nH]cc(-c4ccc(F)cc4)c3=O)cc2F)c1Cl,7.56 °C
2,COc1cc2c(c(OC)c1OC)-c1c(cc3c(c1OC)OCO3)CC(C)C(C)C2 (centres undefined) [Schisandrin B (Sch B)],0.34 °C
3,COC(=O)c1ccc2c(c1)NC(=O)/C2=C(\Nc1ccc(N(C)C(=O)CN2CCN(C)CC2)cc1)c1ccccc1 [Nintedanib (BIBF 1120)],-0.1 °C
4,O=C(Nc1ccccc1C(=O)NC1CCCCNC1=O)c1cc2ccccc2s1 (centres undefined),-0.03 °C
5,Cc1cc(C)c(/C=C2\C(=O)Nc3ccccc32)[nH]1 [Semaxanib (SU5416)],0.7 °C
6,N#Cc1cccc(-c2c[nH]c3ncnc(N4CCOCC4)c23)c1,4.38 °C
7,Cc1ccc2nc(NCCN)c3ncc(C)n3c2c1,0.27 °C
8,C[C@@H]1CCN(C(=O)CC#N)C[C@@H]1N(C)c1ncnc2[nH]ccc12,0.28 °C and 0.78 °C
9,Cc1nc(NC(=O)N2CCC[C@H]2C(N)=O)sc1-c1ccnc(C(C)(C)C(F)(F)F)c1 [Alpelisib (BYL719)],0.27 °C
10,CNc1nc(Nc2cn(C(C)(C)C#N)nc2C)ncc1C(F)(F)F,0.69 °C
11,O=C(Nc1c[nH]nc1-c1nc2ccc(CN3CCOCC3)cc2[nH]1)NC1CC1,5.34 °C
12,N#Cc1ccc(-c2c(-c3ncn[nH]3)sc(N3CCOCC3)c2C#N)c(F)c1,0.44 °C
13,Oc1cccc(-c2nc(N3CCOCC3)c3oc4ncccc4c3n2)c1,0.94 °C
14,CN(C)C/C=C/C(=O)Nc1ccc(C(=O)Nc2cccc(Nc3ncc(Cl)c(-c4c[nH]c5ccccc45)n3)c2)cc1,1.68 °C
15,CCNC(=O)Nc1ccc(-c2nc(N3CCOC[C@@H]3C)c3c(n2)C(C)(C)S(=O)(=O)C3)cc1,0.04 °C
16,CNC(=O)c1cc(Oc2ccc3nc(N[C@@H]4CCCC[C@H]4O)sc3c2)ccn1,0.76 °C
17,CN(C)CCOc1ccc(-c2nc(-c3ccncc3)c(-c3ccc4c(c3)CC/C4=N\O)[nH]2)cc1,0.02 °C
18,Cc1ccc(NC(=O)c2cccc(N(C)C)c2)cc1NC(=O)c1ccc(O)cc1,0.32 °C
